What all share (test): PBM binding z-score (relative to random genomic background probes); higher = stronger binding; sequences stand for … in GC…GCGATTGACAGCGTAGAATGAAGG
Experiment [1] deals with RARb homodimer (NR concentration 270 nM). The procedure, abridged:
(§1)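 On custom Agilent 4×180K arrays, double-stranded probes with 34-nt variable regions carried direct-repeat seeds, single-nucleotide variants, half-site ablations or random human genomic background. Ligand-free nuclear receptor dimers were applied for 1 h, and binding was read with antibodies against each partner (one per run). Binding z-scores come from regression-normalized fluorescence, with the random background probes as reference.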

The subject of experiment [2] is RARg:RXRa (NR concentration 270 nM, RXRa partner concentration 90 nM). The procedure, abridged: as §1
Experiment [3] has as its system RARg homodimer (NR concentration 270 nM). Put shortly:
as §1

Experiment [4] deals with RXRa DBDmut IVT, anti-RXR (DBD mutation: RXRa K156A/R161A, NR concentration 90 nM). Put shortly: as §1
Experiment [5] concerns THRa:RXRa (NR concentration 90 nM, RXRa partner concentration 90 nM). Put shortly:
as §1

Experiment [6] deals with THRa homodimer (NR concentration 90 nM). Put shortly: as §1
Experiment [7] deals with VDR homodimer (NR concentration 270 nM). The procedure, abridged: as §1
In experiment [8] the test system is VDR:RXRa (NR concentration 270 nM, RXRa partner concentration 90 nM). Put shortly: as §1

Take CTCGAAAGGTGGTGCTCAGGTGAGTATACCAAAC: the PBM binding z-score was 0.207 in experiment [1]; 0.0538 in experiment [2]; -0.152 in experiment [3]; -0.443 in experiment [4]; 1.78 in experiment [5]; 0.504 in experiment [6]. This sequence also returned a PBM binding z-score in experiment [7] of -0.0516.

With TGAATGAGGTCAAAGATCAGGGAACGTGGCGTCG, the PBM binding z-score in experiment [1] was 3.65; in experiment [2], 6.3; in experiment [3], 6.16; in experiment [4], 4.12; in experiment [5], 4.33; in experiment [6], 3.06. In addition, the PBM binding z-score in experiment [8] was 5.6; in experiment [7] it was 4.68.

As for ATCGAATGGTCGTGAGGTGAGTATACAGAAAGGC, the PBM binding z-score in experiment [1] is 0.456; in experiment [2], 0.502; in experiment [3], 0.684; in experiment [4] it was -0.556; in experiment [5], 1.5; in experiment [6] it was 1.09. The sequence also had a PBM binding z-score in experiment [7] of 0.0134.

Turning to AGTCAAAGTTCATCTAGGTATCGTAAGATATGCT, the PBM binding z-score is 3.84 in experiment [1]; 5.45 in experiment [2]; 5.99 in experiment [3]; 4.54 in experiment [4]; 2.8 in experiment [5]; -0.179 in experiment [6]. The PBM binding z-score in experiment [8] was found to be 5.01; in experiment [7] it was 5.25.
